High-throughput results (PubChem)
LGR2 inh = inhibitors of bursicon-induced LGR2 CRE-luciferase signal, primary screen, cell-based, HEK293, CRE-luciferase reporter, bursicon stimulation; Drosophila bursicon receptor LGR2 (rickets); inhibition, % at 9.99 µM; bursicon-stimulated, 4 h; hit rate 0.35% among 380,000;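 active = drop in luminescence signal, shown as inhibition above about 50% in the replicate tests, limit read from the data, passing the limit was not always enough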;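 note: agonist challenge used bursicon conditioned medium at about half maximal strength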
EWS-Fli block = EWS/Fli-driven NR0B1 reporter inhibitors, primary screen, A673 cells, NR0B1 luciferase, luminescence, MLPCN library; viability-normalised; inhibition, % at 12.6 µM; hit rate 0.67% among 350,000; AID 651661, 2012;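 active = mean inhibition of at least 50% after viability correction, with every replicate also passing that limit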;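 note: firefly luciferase signal divided by Alamar Blue viability fluorescence both relative to DMSO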
RAD54 branch = inhibitors of human RAD54 branch migration, primary screen, biochemical, fluorescence, single point; hit rate 0.14% among 360,000; AID 602329, 2012; RAD54 Holliday junction branch migration, FAM/BHQ fluorescence; DNA repair and recombination protein RAD54-like (Homo sapiens), Q92698; inhibition, % at 10.4 µM;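 active = mean normalized replicate activity at least 40 and at least half of replicates scoring 40 or more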;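 note: 0% = median of neutral control wells and 100% = median of positive control wells; inhibitors cause a drop in the FAM fluorescence signal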
RAD52 inh = RAD52 DNA annealing inhibitors, primary screen, biochemical, FRET, single point, set 2. DNA repair protein RAD52 homolog (Homo sapiens), P43351. recombinant RAD52 DNA annealing, FRET fluorescence. inhibition, % at 18.7 µM. hit rate 0.46% among 360,000;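 active = every replicate showing at least 50% inhibition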
Target sequence (P43351 whole entry, looked up): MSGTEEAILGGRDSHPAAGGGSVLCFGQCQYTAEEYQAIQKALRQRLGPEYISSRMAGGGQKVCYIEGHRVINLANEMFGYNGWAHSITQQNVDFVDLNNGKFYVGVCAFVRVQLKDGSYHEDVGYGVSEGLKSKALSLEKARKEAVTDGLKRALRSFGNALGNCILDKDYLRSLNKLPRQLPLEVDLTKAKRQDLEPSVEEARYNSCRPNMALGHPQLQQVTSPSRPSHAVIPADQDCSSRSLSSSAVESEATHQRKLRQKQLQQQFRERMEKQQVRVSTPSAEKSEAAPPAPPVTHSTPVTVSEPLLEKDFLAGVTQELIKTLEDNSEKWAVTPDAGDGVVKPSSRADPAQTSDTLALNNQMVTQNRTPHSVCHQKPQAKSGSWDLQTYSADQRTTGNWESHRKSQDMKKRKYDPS
INS-1E GSIS act = GLuc luminescence reporter in INS-1E cells, primary screen for activators of glucose-dependent secretion of insulin; INS-1E GLuc reporter insulin secretion, 2-3 h; activation, % at 16.6 µM; hit rate 0.61% among 370,000;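 active = lowest replicate activation of at least 40%, so every replicate reaches that level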;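 note: 0% = median of neutral control wells and 100% = median of IBMX positive control wells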
F508del corr = F508del CFTR correction, initial screen, CFBE line, single point. CFBE cells, YFP halide quenching; stimulated with forskolin plus potentiator P3; % fluorescence drop versus neutral controls. activity (quench increase), % at 7.58 µM. hit rate 0.36% among 350,000. AID 720511, 2013;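 active = mean added fluorescence quench of at least 8% versus neutral control, with both replicates also reaching 8%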;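 note: cells transiently co-express mutant CFTR-F508del with the halide-sensitive YFP; corrector assay measuring rescue of mutant channel to the surface after 24 h compound exposure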
Active calls of the source: *; . = no result shown; ! = not confirmed by another sample. Only some compounds are listed: those with a hit (about 1.8% of all), similar ones and a draw of the others.

SMILES | LGR2 inh | EWS-Fli block | RAD54 branch | RAD52 inh | INS-1E GSIS act | F508del corr
COc1ccc(-c2ccc(C#N)c(SCC(=O)NCc3ccco3)n2)cc1OC | -20 | 8 | 2 | -18 | 51* | 1
CNC(=O)C(=O)NCC1OCCCN1S(=O)(=O)c1ccc(F)cc1C (centres undefined) | 11 | . | 7 | -3 | 44* | 3
COc1cc2c(c(OC)c1OC)-c1ccc(N(C)CC(OC)OC)c(=O)cc1[C@@H](NC(C)=O)CC2 | -12 | 60* | . | -5 | -5 | 4
CCOc1ccc(C(=O)O/N=C(\N)c2ccccn2)cc1OCC | -43 | . | -9 | -2 | 87* | 0
CC(=O)N(c1ccccc1)C1CCCC1 | 18 | -2 | -3 | -14 | 1 | -1
COc1cc2sc3cc(NCCCN4CCOCC4)ccc3c(=O)c2cc1OC | 0 | -46 | 22 | 81* | 12 | 5
CCN1CCN(c2cc(C)c3cc(NC(=O)c4ccc(OC)c(OC)c4)ccc3n2)CC1 | 1 | 47 | 58* | 8 | . | 13*
Cc1ccccc1S(=O)(=O)N1CCCCN2[C@H](CO)[C@H](c3ccc(-c4ccccc4)cc3)[C@H]2C1 | . | 10 | 5 | 73* | . | -6
COc1ccccc1N1CCN(C(CNS(=O)(=O)c2cccs2)c2cccnc2)CC1 (centres undefined) | -1 | 4 | 9 | 0 | . | 8.1*
CCCCCCn1c(O)c(/C=C2\C=NN=C2c2ccccc2)sc1=S | 14 | . | . | . | 164* | .
NNC(=O)C1C(O)CCC2CN3CCc4c([nH]c5ccccc45)C3CC21 (centres undefined) | -9 | -5 | -32 | -91 | 41* | 5
CCOC(=O)C1CCCN(S(=O)(=O)c2ccc3c4c(cccc24)C(=O)N3CC)C1 (centres undefined) | -11 | 6 | 2 | -16 | -28 | 1
CCC(=O)N1CC2(CN(Cc3ccc(Cl)cc3)C2)c2c(n(C)c3cc(OC)ccc23)[C@@H]1CO | 7 | 0 | . | -1 | -5 | 3
CON(C)S(=O)(=O)c1ccc2c(c1)N(Cc1ccc(C)cc1)C(=O)C1CCCN21 (centres undefined) | . | 6 | . | -70 | 11 | -3
CCN1/C(=C/c2cccc[n+]2C)Sc2ccc(OC)cc21 | 13 | 38 | 46 | 38 | -18 | 2
C[C@]12CCC3C(CC[C@H]4CC(O)CC[C@]34C)C1CC/C2=N/NC(=O)c1ccncc1 (some centres undefined) | 7 | 53* | . | 1 | -12 | 0
COc1cc2c(c(OC)c1OC)-c1ccc(SC)c(=O)cc1C(NC(=O)C(F)(F)F)CC2 (centres undefined) | -13 | 46 | . | -8 | -33 | 2
C[C@H]1CN([C@@H](C)CO)C(=O)c2cc(NC(=O)Cc3ccccc3)ccc2O[C@@H]1CN(C)C(=O)Nc1ccc2c(c1)OCO2 | 4 | -5 | -2 | 10 | -5 | 2
O=C(O)c1cccc(Nc2ccnc(Nc3cccc(C(=O)O)c3)n2)c1 | 90* | 63* | 4 | -2 | 1 | 0
CN(C)c1cccc(C(=O)NNC(=S)NC2CC3CCC2C3)c1 (centres undefined) | -137 | -19 | 5 | -8 | -7 | 0
CONc1nc(NC(C)(C)C)nc(OCC#N)n1 | -13 | 4 | . | -7 | 65* | 1
N#CNC(=Nc1ccccc1)SCc1ccc(C(=O)O)cc1 | -14 | -1 | . | -5 | -6 | 0
COc1ccc(C)cc1Nc1nc(N)c2cc(OC)c(OC)cc2n1 | . | . | 51* | . | . | .
CCCCNc1c(-c2ccc(SC(C)CC)c(OC)c2)nc2ccc(C)cn12 (centres undefined) | 6 | 26 | -3 | -13 | 4 | 8.3*
O=C1C=C(O)c2cccc(O)c2C1=O | . | 9 | 6 | 3 | . | -3
SMILES | LGR2 inh | EWS-Fli block | RAD54 branch | RAD52 inh | INS-1E GSIS act | F508del corr
CCOC(=O)N1CCC(NC(=S)Nc2ccc3nc(N4CCN(CC)CC4)cc(C)c3c2)CC1 | -11 | 6 | . | 44 | -15 | -3
C[C@@H]1CCCCO[C@@H](CN(C)Cc2ccc3c(c2)OCO3)[C@@H](C)CN([C@@H](C)CO)C(=O)c2cc(NS(=O)(=O)c3ccc(Cl)cc3)ccc2O1 | 3 | 69*! | 0 | 58*! | -9 | 1
N/C(=N\OC(=O)c1ccc(Cl)cc1)c1ccccn1 | 90* | . | -6 | -3 | 2 | .
N#Cc1cccc(-c2ccc(C3[C@@H]4CN(Cc5cocn5)C[C@H]3N4)cc2)c1 (some centres undefined) | 21 | -7 | . | 65* | 1 | 0
c1ccc2c(C[C@@H]3CNCCN3CCCCC3CCCCC3)cccc2c1 | . | 3 | -9 | 4 | . | -2
Cc1nn(-c2ccccc2)c(C)c1C1C(C#N)=C(N)Oc2n[nH]c(C)c21 (centres undefined) | . | . | -3 | . | . | .
COc1ccc(S(=O)(=O)Nc2ccccc2C)cc1 | . | . | 6 | . | . | .
COc1cccc(NC(=O)Nc2ccc3c(c2)C(=O)N(C)C[C@H](OC)[C@@H](C)CN(C)[C@H](C)CO3)c1 | 5 | -16 | 4 | 94* | 4 | 1
Cc1cccc[n+]1CC(=O)/C=C1\N(C)c2ccccc2C1(C)C | -15 | 75* | -11 | -53 | -87 | .
COC(=O)c1ccc(Oc2ccc(C(F)(F)F)cn2)cc1 | -18 | -23 | . | -11 | 56* | .
CCOc1ccc(NC(=O)Nc2cccc(C(=O)O)c2)cc1 | 105* | 91* | . | -1 | 4 | 2
O=C(NCCCN1CCCC1)c1ccc2c(c1)N(Cc1ccccc1)CCS2 | 2 | 3 | -8 | 29 | 11 | 2
C=CSc1sc(Cl)c(N(C)C)c1[N+](=O)[O-] | 16 | 4 | 3 | -12 | 4 | -3
Cc1ccc(S(=O)(=O)/N=C2\CN(C)C(=O)N2C)cc1 | . | 3 | . | -2 | 45* | 4
COCC(C)n1c(C)cc(C(=O)COC(=O)c2cccn2C)c1C (centres undefined) | . | 61* | 3 | -10 | . | 4
CNS(=O)(=O)c1cccc(C(=O)OCc2csc(-c3ccccc3)n2)c1 | -19 | . | 0 | . | 2 | .
CSc1ccccc1COC(=O)Nc1ccccc1C | -36 | -23 | . | -4 | 16 | 3
OCCN1CCSC1=S | 4 | -10 | -6 | -6 | 45* | 0
CCc1ccc(C2NC(=S)NC3=C2C(=O)N(c2ccccc2OC)C(c2ccc(CC)cc2)N3)cc1 (centres undefined) | . | . | 0 | . | 127* | .
